Measured values as given in PubChem BioAssay (NCI).
This is part of a sample that, as a whole, favours compounds with a hit. Of some 79,000 tested, about 15% had one in any assay. Unmarked numbers belong to inactive results. The source made the active and inactive calls. Rule as the data show it: active = growth inhibition above about 70%; inactive = the rest.

Test: NCI Yeast Anticancer Drug Screen. Data for the rad50 strain (AID 155);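 also: 0% = growth of vehicle-only cultures of the same strain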
Conditions: S. cerevisiae rad50 strain growth inhibition; at 50.0 µM; hits give high values
Procedure, shortened: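 Inhibition values express reduced yeast growth in compound-treated cultures relative to vehicle-treated controls.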

| SMILES | growth inhibition |
| --- | --- |
| Cc1ccccc1Sc1ccccc1[N+](=O)[O-] | 12.9% |
| Nc1nc(-c2ccc3c(c2)Sc2ccccc2O3)cs1 | 67.6% |
| CC(C)(C)C1CCC2c3c([nH]c4ccccc34)C3C(=O)N(c4ccc(C(=O)O)cc4)C(=O)C3C2C1 (stereo not given) | 96.3% (active) |
| CCC[CH2][Sn]([CH2]CCC)([O]N(C)C(=O)c1ccc(Br)cc1)[O]N(C)C(=O)c1ccc(Br)cc1 | 89.5% (active) |
| COC(=O)c1ccc([N+](=O)[O-])o1 | 70.7% (active) |
| O=C(OC1=C(Br)C(=O)c2ccccc2C1=O)c1ccccc1 | 74.5% (active) |
| O=C(O)C/C(=C\c1ccco1)C(=O)O | 44.9% |
| N#C/C(=C/c1ccc([N+](=O)[O-])o1)c1ccccc1 | 75.8% (active) |
| CCN(CC)CCOc1ccc(C=C2c3ccccc3-c3ccccc32)cc1 | 99.2% (active) |
| Nc1ncnc(N2CCOCC2)c1N | 11.7% |
| Cc1cc(Cl)ccc1N1C(=O)C(=O)C(c2nc3ccccc3o2)C(=O)C1=O | 86.3% (active) |
| Cc1nc2c(Cl)nc(Cl)nc2s1 | 98.5% (active) |
| CC1=NOC(=O)/C1=C/c1ccc(Cl)c(Cl)c1 | 31.9% |
| CN(CCC(=O)/C(=C\c1ccc(Cl)cc1)c1ccccc1)Cc1ccccc1 | 62.9% |
| C(=N\N=C\c1ccc2c(c1)OCO2)/c1ccc2c(c1)OCO2 | 3.1% |
| Clc1ccc(CSc2ncnc3c2ncn3C2CCCCO2)cc1 (stereo not given) | 97.5% (active) |
| CC(=O)OC/C=C/CCCOC(C)=O | 77.8% (active) |
| CCCCCCCCCCOC(=O)c1cccnc1 | -5.45% |
| Cc1ccc2c(c1)C1(SCC(=O)N1c1ccc(Cl)cc1)C(=O)N2 (stereo not given) | 48.6% |
| Oc1ccc(C2CCc3ccccc32)cc1 (stereo not given) | 99.6% (active) |

| SMILES | growth inhibition |
| --- | --- |
| [O-][N+]1=C2CCC/C(=N/O)C2(O)C2CCCCC21N1CCOCC1 (stereo not given) | -8.05% |
| CCCCN(c1ccccc1)c1ncnc2c1ncn2C | 89.7% (active) |
| Cc1cc(C)nc(/C=C/c2ccccc2)c1 | 98.5% (active) |
| CCCCN(C)N=Nc1c(C(N)=O)n[nH]c1C(C)C | 79.7% (active) |
| O=C1C(Cl)=C(Cl)C(=O)C2=C1CC(Cl)C(Cl)C2 (stereo not given) | 99.3% (active) |
| O=C1Oc2ccccc2C(=O)/C1=C/N1C(=O)/C(=C/c2ccc3c(c2)OCO3)SC1=S | 60.9% |
| O=C(/C=C/c1ccc(O)cc1)c1cc(Cl)ccc1O | 95.7% (active) |
| CCCC(C(=O)OCCNC1CCCCC1)c1ccccc1 (stereo not given) | 71.3% (active) |
| c1ccc2cc3c(cc2c1)Nc1c2ccccc2nc2cccc-3c12 | 54% |
| CCCC1CCCC1(CC(=O)c1ccccc1)C(=O)O (stereo not given) | 70.3% (active) |
| COc1ccc(CCN2C(=O)C(=O)N(C3CCCCC3)C2=O)cc1OC | 75.4% (active) |
| COC(C(=O)O)c1ccccc1 (stereo not given) | 75% (active) |
| CCCCCCCCC(=O)NCCCNCCCNC(=O)CCCCCCCC | 69% |
| C[Si](C)(CCC(=O)O)O[Si](C)(C)CCC(=O)O | 99.5% (active) |
| Cc1c2cc[n+](C)cc2c(C)c2c1[nH]c1ccc(Cl)cc12 | 90.2% (active) |
| O=[N+]([O-])c1ccc(C2=Nn3c(nnc3-c3ccc(Cl)cc3)SC2)o1 | 66.5% |
| CCCCCCCCCCN(CCCCCCCCCC)CC(O)c1cc(-c2ccccc2)nc2ccccc12 (stereo not given) | 36.2% |
| O=C(c1ccccc1)C(c1ccccc1)C1(O)C(=O)Nc2c(Cl)cc(Cl)cc21 (stereo not given) | 92.8% (active) |
| COC(=S)S | 41.9% |
| CC/C(=C(\CC)c1ccc(O)c(CN(CC)CC)c1)c1ccc(OC)cc1 | 99.4% (active) |

Test: NCI Yeast Anticancer Drug Screen. Data for the mec2-1 strain (AID 157)
Conditions: S. cerevisiae mec2-1 strain, at 5.0 µM (retest, dose inferred, filed as 0.5), hits give high values
Procedure, shortened: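 mec2-1 yeast strain, carrying an alteration in DNA damage repair or cell cycle control, was exposed to compounds; growth inhibition was measured relative to vehicle-treated controls.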

| SMILES | growth inhibition |
| --- | --- |
| Cc1ccccc1Sc1ccccc1[N+](=O)[O-] | 1% |
| Nc1nc(-c2ccc3c(c2)Sc2ccccc2O3)cs1 | 39% |
| CC(C)(C)C1CCC2c3c([nH]c4ccccc34)C3C(=O)N(c4ccc(C(=O)O)cc4)C(=O)C3C2C1 (stereo not given) | 99% (active) |
| CCC[CH2][Sn]([CH2]CCC)([O]N(C)C(=O)c1ccc(Br)cc1)[O]N(C)C(=O)c1ccc(Br)cc1 | 87% (active) |
| COC(=O)c1ccc([N+](=O)[O-])o1 | 7% |
| O=C(OC1=C(Br)C(=O)c2ccccc2C1=O)c1ccccc1 | 31% |
| O=C(O)C/C(=C\c1ccco1)C(=O)O | -4% |
| N#C/C(=C/c1ccc([N+](=O)[O-])o1)c1ccccc1 | -19% |
| CCN(CC)CCOc1ccc(C=C2c3ccccc3-c3ccccc32)cc1 | 99% (active) |
| Nc1ncnc(N2CCOCC2)c1N | 0% |
| Cc1cc(Cl)ccc1N1C(=O)C(=O)C(c2nc3ccccc3o2)C(=O)C1=O | 21% |
| Cc1nc2c(Cl)nc(Cl)nc2s1 | 35% |
| CC1=NOC(=O)/C1=C/c1ccc(Cl)c(Cl)c1 | 10% |
| CN(CCC(=O)/C(=C\c1ccc(Cl)cc1)c1ccccc1)Cc1ccccc1 | 100% (active) |
| C(=N\N=C\c1ccc2c(c1)OCO2)/c1ccc2c(c1)OCO2 | 3% |
| Clc1ccc(CSc2ncnc3c2ncn3C2CCCCO2)cc1 (stereo not given) | -7% |
| CC(=O)OC/C=C/CCCOC(C)=O | -12% |
| CCCCCCCCCCOC(=O)c1cccnc1 | 0% |
| Cc1ccc2c(c1)C1(SCC(=O)N1c1ccc(Cl)cc1)C(=O)N2 (stereo not given) | 6% |
| Oc1ccc(C2CCc3ccccc32)cc1 (stereo not given) | -36% |

| SMILES | growth inhibition |
| --- | --- |
| [O-][N+]1=C2CCC/C(=N/O)C2(O)C2CCCCC21N1CCOCC1 (stereo not given) | 29% |
| CCCCN(c1ccccc1)c1ncnc2c1ncn2C | -3% |
| Cc1cc(C)nc(/C=C/c2ccccc2)c1 | 1% |
| CCCCN(C)N=Nc1c(C(N)=O)n[nH]c1C(C)C | -8% |
| O=C1C(Cl)=C(Cl)C(=O)C2=C1CC(Cl)C(Cl)C2 (stereo not given) | 90% (active) |
| O=C1Oc2ccccc2C(=O)/C1=C/N1C(=O)/C(=C/c2ccc3c(c2)OCO3)SC1=S | -7% |
| O=C(/C=C/c1ccc(O)cc1)c1cc(Cl)ccc1O | 6% |
| CCCC(C(=O)OCCNC1CCCCC1)c1ccccc1 (stereo not given) | -13% |
| c1ccc2cc3c(cc2c1)Nc1c2ccccc2nc2cccc-3c12 | 17% |
| CCCC1CCCC1(CC(=O)c1ccccc1)C(=O)O (stereo not given) | 19% |
| COc1ccc(CCN2C(=O)C(=O)N(C3CCCCC3)C2=O)cc1OC | -1% |
| COC(C(=O)O)c1ccccc1 (stereo not given) | -1% |
| CCCCCCCCC(=O)NCCCNCCCNC(=O)CCCCCCCC | -18% |
| C[Si](C)(CCC(=O)O)O[Si](C)(C)CCC(=O)O | -4% |
| Cc1c2cc[n+](C)cc2c(C)c2c1[nH]c1ccc(Cl)cc12 | 28% |
| O=[N+]([O-])c1ccc(C2=Nn3c(nnc3-c3ccc(Cl)cc3)SC2)o1 | 10% |
| CCCCCCCCCCN(CCCCCCCCCC)CC(O)c1cc(-c2ccccc2)nc2ccccc12 (stereo not given) | -2% |
| O=C(c1ccccc1)C(c1ccccc1)C1(O)C(=O)Nc2c(Cl)cc(Cl)cc21 (stereo not given) | -6% |
| COC(=S)S | -2% |
| CC/C(=C(\CC)c1ccc(O)c(CN(CC)CC)c1)c1ccc(OC)cc1 | 15% |
